Assay results taken from PubChem BioAssay (Tox21).
A number with no mark means an inactive call. Results filed as inconclusive are left out. A call without a number means that no potency is given here. Calls of active or inactive are those of the source. Unless noted, calls follow the shape of the dose curve; as a rule, active = well fitted curve in the direction sought with a large enough effect in the repeat runs; inconclusive = weak or mixed curves; inactive = no such curve, though single readings can be large; an effect the other way counts as inactive or inconclusive.

Tests used:
[1] = A CellTox Green Cytotoxicity Assay to monitor cytotoxicity in HEK293 cells - 32 hour (AID 1224881); also: nearly all actives have a fitted effect of over 40% in size
How it was run: (§1)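 Cytotoxicity was tracked continuously in HEK293 cells by a DNA-binding dye excluded from viable cells. Compounds were transferred in DMSO 5 h after seeding; fluorescence was recorded at intervals up to 40 h.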

[2] = A CellTox Green Cytotoxicity Assay to monitor cytotoxicity in HepG2 cells - 0 hour (AID 1224882); also: nearly all actives have a fitted effect of over 35% in size
How it was run: (§2)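 Real-time, homogeneous cytotoxicity readout: dead-cell DNA staining by CellTox Green in HepG2 monolayers, fluorescence measured at timed intervals up to 40 h of continuous compound exposure.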

[3] = A CellTox Green Cytotoxicity Assay to monitor cytotoxicity in HepG2 cells - 32 hour (AID 1224883); also: nearly all actives have a fitted effect of over 50% in size
How it was run: as §2

[4] = A CellTox Green Cytotoxicity Assay to monitor cytotoxicity in HEK293 cells - 8 hour (AID 1224884); also: nearly all actives have a fitted effect of over 35% in size
How it was run: as §1

[5] = qHTS RealTime-Glo MT Cell Viability Assay in HepG2 cells - 16 hour (AID 1224885); also: nearly all actives have a fitted effect of over 50% in size
How it was run: (§3)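 Compound treatment began 5 h after plating HepG2 cells (600/well) with NanoLuc luciferase and prosubstrate. Plates stayed at 37 C for 40 h; luminescence was captured at six time points, 0 h through 40 h.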

[6] = qHTS RealTime-Glo MT Cell Viability Assay in HEK293 cells - 24 hour (AID 1224886); also: top concentration of the series differs between compounds; nearly all actives have a fitted effect of over 50% in size
How it was run: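 Quantitative high-throughput screen of the Tox21 10K library in HEK293: cells and RealTime-Glo reagents plated together, compound added at 5 h, luminescence monitored through 40 h at 37 C.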

[7] = qHTS RealTime-Glo MT Cell Viability Assay in HEK293 cells - 8 hour (AID 1224887); also: top concentration of the series differs between compounds; nearly all actives have a fitted effect of over 50% in size
How it was run: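 Nonlytic bioluminescent viability monitoring. HEK293 at 600 cells/well with reagent; 5 h settle; compound transfer by pintool; plates held at 37 C and read at set time points.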

[8] = A CellTox Green Cytotoxicity Assay to monitor cytotoxicity in HEK293 cells - 16 hour (AID 1224888); also: nearly all actives have a fitted effect of over 35% in size
How it was run: as §1

[9] = qHTS RealTime-Glo MT Cell Viability Assay in HepG2 cells - 0 hour (AID 1224889); also: nearly all actives have a fitted effect of over 50% in size; also: potency is read from the fitted curve at half-maximal effect
How it was run: as §3

[10] = A CellTox Green Cytotoxicity Assay to monitor cytotoxicity in HepG2 cells - 8 hour (AID 1224890); also: nearly all actives have a fitted effect of over 45% in size
How it was run: as §2

[11] = qHTS assay to identify small molecule antagonists of the estrogen receptor alpha (ER-alpha) signaling pathway using the BG1 cell line in the presence of 0.1 nM 17-beta-estradiol - cell viability counter screen (AID 1259241); also: nearly all actives have a fitted effect of over 40% in size
How it was run: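 CellTiter-Fluor read (30 min, 37C) on ER-alpha/ERE-luc VM7Luc4E2 cells; 22 hr compound treatment; agonist 0.1 nM E2 final; same-well multiplex.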

[12] = qHTS assay to identify small molecule antagonists of the androgen receptor (AR) signaling pathway using the MDA cell line in the presence of 0.5 nM R1881 - cell viability counter screen (AID 1259242); also: nearly all actives have a fitted effect of over 45% in size
How it was run: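 Cytotoxicity toward MDA-kb2 cells is measured by CellTiter-Fluor live-cell protease fluorescence after 16 hr compound exposure at 37C in the presence of 0.5 nM R1881 stimulator.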

[13] = target: Estrogen receptor (Homo sapiens) (UniProt P03372); assay: qHTS assay to identify small molecule antagonists of the estrogen receptor alpha (ER-alpha) signaling pathway using the BG1 cell line in the presence of 0.1 nM 17-beta-estradiol (AID 1259244); also: nearly all actives have a fitted effect of over 50% in size
How it was run: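 After 5 days in hormone-depleted medium (charcoal-stripped serum, no phenol red), VM7Luc4E2 cells were seeded, incubated 24 h, then co-treated with compound and 0.1 nM (final) estradiol for 22 h before luminescence detection.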

[14] = qHTS assay to identify small molecule phospholipidosis (PLD) inducers (AID 1259344; active = well fitted curve in the direction sought with a large enough effect; an effect the other way counts as inactive or inconclusive)
How it was run: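 Phospholipidosis is scored by imaging LipidTOX-stained pits in HepG2 cells exposed to compound for 24 h at 37 C; pit counts and integrated intensities per well and per cell serve as outputs.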

[15] = qHTS assay to identify small molecule HDAC inhibitors (AID 1259364); also: top concentration of the series differs between compounds; nearly all actives have a fitted effect of over 45% in size
How it was run: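 Homogeneous cell-based luminescent assay of endogenous class I/II HDAC activity; HCT-116 cells, 2 h compound exposure, 30 min HDAC-Glo development at RT.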

[16] = qHTS assay to identify small molecule HDAC inhibitors - cell viability counter screen (AID 1259365)
How it was run: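 To flag cytotoxic hits, 1,500 wild-type HCT-116 cells per well, plated the day before, receive test compounds for 2hr at 37 C before CellTiter-Glo reagent and a luminescence read.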

[17] = qHTS assay to identify small molecule antagonists of the sonic hedgehog signaling (Shh) pathway - cell viability counter screen (AID 1259367); also: nearly all actives have a fitted effect of over 55% in size
How it was run: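 Cells: 3T3 Gli1-Luc, 2,000/well, 4 hr pre-incubation. Compounds in DMSO, then conditioned medium. Incubation 24 hr, 37C, 5% CO2. CellTiter-Fluor at 23 hr, 1 hr, fluorescence.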

[18] = qHTS assay to identify small molecule agonists of the sonic hedgehog signaling (Shh) pathway - cell viability counter screen (AID 1259366); also: nearly all actives have a fitted effect of over 50% in size
How it was run: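 Fluorescence from CellTiter-Fluor reports live cells in this counter screen. NIH/3T3-derived Gli1-Luc reporter cells receive test compounds for 24hr at 37C; reagent goes in at 23hr.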

[19] = qHTS assay to identify small molecule agonists of the sonic hedgehog signaling (Shh) pathway (AID 1259368; calls by dose curve;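 also: NIH/3T3-derived 3T3Gli1-Luc cells carrying a stable Gli1-driven firefly luciferase reporter; series mostly up to about 92 µM; nearly all actives have a fitted effect of over 15% in size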)
How it was run: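 Steps: seed 3T3 Gli1-Luc cells, incubate 4 hr at 37 C, pin-transfer compounds in DMSO alongside a positive control, incubate 24 hr, add luciferase detection reagent, wait 30 min at room temperature, read luminescence.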

[20] = target: Androgen receptor (Homo sapiens) (UniProt P10275); assay: qHTS assay to identify small molecule antagonists of the androgen receptor (AR) signaling pathway using the MDA cell line in the presence of 0.5 nM R1881 (AID 1259243); also: nearly all actives have a fitted effect of over 50% in size
How it was run: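 Steps: seed MDA-kb2 cells, incubate 5 hr at 37C; pin-transfer compounds in DMSO; add R1881 to 0.5 nM final; incubate 16 hr; add ONE-Glo, wait 30 min at room temperature; read luminescence.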

Estrogen receptor (Homo sapiens), sequence (P03372 whole entry, looked up): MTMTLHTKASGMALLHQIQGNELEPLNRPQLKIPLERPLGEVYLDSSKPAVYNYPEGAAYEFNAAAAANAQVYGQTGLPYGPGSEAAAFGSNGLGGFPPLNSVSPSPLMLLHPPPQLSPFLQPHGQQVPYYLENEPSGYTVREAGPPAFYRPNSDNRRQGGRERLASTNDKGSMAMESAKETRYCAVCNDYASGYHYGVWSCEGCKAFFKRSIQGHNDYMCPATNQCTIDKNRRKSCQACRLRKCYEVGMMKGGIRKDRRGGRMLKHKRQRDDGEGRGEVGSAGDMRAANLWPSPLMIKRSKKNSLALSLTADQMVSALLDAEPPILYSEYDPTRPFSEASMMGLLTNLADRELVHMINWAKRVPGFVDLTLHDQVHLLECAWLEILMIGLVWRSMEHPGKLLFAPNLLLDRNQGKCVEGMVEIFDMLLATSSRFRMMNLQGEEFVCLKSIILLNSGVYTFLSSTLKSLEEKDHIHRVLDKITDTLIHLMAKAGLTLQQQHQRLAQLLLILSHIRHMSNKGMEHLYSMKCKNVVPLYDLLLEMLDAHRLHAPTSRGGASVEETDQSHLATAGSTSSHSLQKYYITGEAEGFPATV
Androgen receptor (Homo sapiens), sequence (P10275 whole entry, looked up): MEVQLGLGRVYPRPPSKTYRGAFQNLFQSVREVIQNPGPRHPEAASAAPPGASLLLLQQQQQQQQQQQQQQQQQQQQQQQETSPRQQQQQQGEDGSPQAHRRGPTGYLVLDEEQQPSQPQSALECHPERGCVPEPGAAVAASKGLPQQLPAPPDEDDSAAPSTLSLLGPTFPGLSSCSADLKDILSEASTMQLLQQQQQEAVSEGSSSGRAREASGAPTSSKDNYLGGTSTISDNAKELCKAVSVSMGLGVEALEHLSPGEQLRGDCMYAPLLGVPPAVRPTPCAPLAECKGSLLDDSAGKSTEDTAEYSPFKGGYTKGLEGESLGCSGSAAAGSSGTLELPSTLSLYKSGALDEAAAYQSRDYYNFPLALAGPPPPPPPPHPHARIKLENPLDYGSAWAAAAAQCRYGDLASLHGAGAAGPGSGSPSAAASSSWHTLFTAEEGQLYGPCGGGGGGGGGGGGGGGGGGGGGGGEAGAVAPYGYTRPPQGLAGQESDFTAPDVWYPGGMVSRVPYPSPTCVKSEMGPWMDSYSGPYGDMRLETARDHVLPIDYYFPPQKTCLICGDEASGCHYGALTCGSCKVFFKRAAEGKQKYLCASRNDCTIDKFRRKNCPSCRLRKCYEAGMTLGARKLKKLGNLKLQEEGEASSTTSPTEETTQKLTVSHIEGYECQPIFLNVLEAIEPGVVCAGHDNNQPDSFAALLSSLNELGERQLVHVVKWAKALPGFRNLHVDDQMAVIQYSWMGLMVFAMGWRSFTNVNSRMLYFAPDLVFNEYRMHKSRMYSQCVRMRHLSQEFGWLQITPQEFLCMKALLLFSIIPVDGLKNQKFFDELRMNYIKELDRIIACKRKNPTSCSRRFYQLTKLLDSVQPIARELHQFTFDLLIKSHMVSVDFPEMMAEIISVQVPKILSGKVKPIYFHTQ

CCCCC(=O)OCC(=O)[C@H]1[C@H](C)C[C@H]2[C@@H]3C[C@H](F)C4=CC(=O)C=C[C@]4(C)[C@@]3(F)[C@@H](O)C[C@@]21C
Potency [1]: inactive | Potency [2]: inactive | Potency [3]: inactive | Potency [4]: inactive | Potency [5]: inactive | Potency [6]: inactive | Potency [7]: inactive | Potency [8]: inactive | Potency [9]: 0.952 µM (active) | Potency [10]: inactive | Potency [11]: inactive | Potency [12]: inactive | Potency [13]: inactive | PLD induction [14]: -1.62% [at 7.66 µM] | Potency [15]: inactive | Potency [16]: inactive | Potency [17]: inactive

CC1=CC=C(C(C)C)CC1
Potency [1]: inactive | Potency [2]: inactive | Potency [3]: inactive | Potency [4]: inactive | Potency [5]: inactive | Potency [6]: inactive | Potency [7]: inactive | Potency [8]: inactive | Potency [9]: inactive | Potency [10]: inactive | Potency [11]: inactive | Potency [12]: inactive | Potency [13]: inactive | Potency [15]: inactive | Potency [16]: inactive | Potency [18]: inactive | Potency [17]: inactive | outcome [19]: inactive

CCCCCCCCCCCc1ccccc1
Potency [1]: inactive | Potency [2]: inactive | Potency [3]: inactive | Potency [4]: inactive | Potency [5]: inactive | Potency [6]: inactive | Potency [7]: inactive | Potency [8]: inactive | Potency [9]: inactive | Potency [10]: inactive | Potency [11]: inactive | Potency [12]: inactive | Potency [13]: inactive | Potency [15]: inactive | Potency [18]: inactive | Potency [17]: inactive | outcome [19]: inactive

COCC(C)OC(C)=O (centres undefined)
Potency [1]: inactive | Potency [2]: inactive | Potency [3]: inactive | Potency [4]: inactive | Potency [5]: inactive | Potency [6]: inactive | Potency [7]: inactive | Potency [8]: inactive | Potency [9]: inactive | Potency [10]: inactive | Potency [11]: inactive | Potency [12]: inactive | Potency [13]: inactive | Potency [16]: inactive | Potency [18]: inactive | Potency [17]: inactive

CN(C)CCN(Cc1ccccc1)c1ccccn1
Potency [1]: inactive | Potency [2]: inactive | Potency [3]: inactive | Potency [4]: inactive | Potency [5]: inactive | Potency [6]: inactive | Potency [7]: inactive | Potency [8]: inactive | Potency [9]: inactive | Potency [10]: inactive | Potency [11]: inactive | Potency [12]: inactive | Potency [13]: inactive | Potency [14]: inactive | Potency [15]: inactive | Potency [16]: inactive | Potency [18]: inactive | Potency [17]: inactive | outcome [19]: inactive

COC(C)OC
Potency [1]: inactive | Potency [2]: inactive | Potency [3]: inactive | Potency [4]: inactive | Potency [5]: inactive | Potency [6]: inactive | Potency [7]: inactive | Potency [8]: inactive | Potency [9]: inactive | Potency [10]: inactive | Potency [11]: inactive | Potency [12]: inactive | Potency [13]: inactive | Potency [15]: inactive | Potency [16]: inactive | Potency [18]: inactive | Potency [17]: inactive | outcome [19]: inactive

CCOC(=O)C(=O)CCc1ccccc1
Potency [1]: inactive | Potency [2]: inactive | Potency [3]: inactive | Potency [4]: inactive | Potency [5]: inactive | Potency [6]: inactive | Potency [7]: inactive | Potency [8]: inactive | Potency [9]: inactive | Potency [10]: inactive | Potency [11]: inactive | Potency [12]: inactive | Potency [20]: inactive | Potency [13]: inactive | Potency [15]: inactive | Potency [16]: inactive | Potency [18]: inactive | Potency [17]: inactive | outcome [19]: inactive
